Measurements as given in ChEMBL document CHEMBL4513146, “CO-ADD screening of Karazin Kharkiv National University (Ukraine) compounds”.
Measured potencies and affinities stand elsewhere.

The compounds below were run on Staphylococcus aureus. Conditions: Concentration 32 ug.mL-1;; ASSAY_TEST Inhibition of Bacterial Growth; detection method Absorption (OD600); MEDIA CAMHB; plate type 384well; NBS; CORNING #3640; time 18 hr.

SMILES	Inhibition
COc1ccccc1Cn1c(=O)c2sccc2n2c(=O)n(Cc3cccc(Br)c3)nc12	-9.99%
COc1ccc(NC(=O)Cn2c(=O)c3nnc(C(C)C)n3c3ccccc32)cc1Cl	10.36%
O=c1c2nn(Cc3ccc([N+](=O)[O-])cc3)c(=O)n2ccn1-c1ccccc1	12.75%
COc1cccc(Oc2nccn3c(=O)n(CC(=O)Nc4ccc(OC)c(OC)c4)nc23)c1	15.47%
CCOc1ccc(C(=O)CSc2nnc3c(=O)n(-c4ccc(F)cc4)ccn23)cc1	23.03%
COc1cccc(NC(=O)Cn2c(=O)c3nnc(C(C)C)n3c3ccccc32)c1	22.3%
O=C(CSc1nnc2c(=O)n(-c3ccc(Br)cc3)ccn12)Nc1ccc(F)cc1	9.36%
COc1ccc(CN(c2ccc(OC)cc2)S(=O)(=O)c2ccc3nnc(C)n3c2)cc1	4.23%
COc1cc(NC(=O)Cn2nc3c(N4CCCC4)nccn3c2=O)cc(OC)c1	5.55%
O=S(=O)(c1ccc2nncn2c1)N(Cc1ccc(Cl)cc1)c1ccc2c(c1)OCO2	11.62%
CCCCc1ccc(NC(=O)Cn2nc3c(N4CCN(c5ccccc5C)CC4)nccn3c2=O)cc1	0.53%
N#CCn1nc2n(Cc3ccc(F)cc3)c(=O)c3ccccc3n2c1=O	1.37%
COc1ccc(CCn2c(=O)c3sccc3n3c(=O)n(Cc4c(F)cccc4Cl)nc23)cc1OC	-2.47%
N#Cc1ccc(NC(=O)Cn2nc3c(SC4CCCCC4)nccn3c2=O)cc1	7.35%
